Assay results taken from PubChem BioAssay.
The source made the active and inactive calls.

Tests used:
[1] = E. coli DRC41 culture turbidity changes, primary screen, E. coli filamentation inducer project, strain DRC41, OD650, 48 h (AID 1152);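 further: E. coli MC1000 strain DRC41 lacking acrAB efflux pump and sulA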; conditions: E. coli DRC41 (acrAB sulA), higher = more signal, called active from +8 up or from −8 down
[2] = small-molecule binders of probe aLefty1, primary screen, biochemical, small-molecule microarray, 635/667 nm fluorescence (AID 1153); conditions: higher = more signal;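 further: score merges spot fluorescence with signal-to-noise ratio from the scanned slide images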
[3] = PSAC antagonists in infected red cells, primary screen, cell-based, P. falciparum Indochina, OD700, 1 h (AID 1154); conditions: P. falciparum Indochina infected RBC osmotic lysis, higher = more signal, called active from +8 up or from −8 down
[4] = PSAC antagonists in infected red cells, primary screen, cell-based, P. falciparum Indochina, OD700, 2 h (AID 1155);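 further: lysis reports solute entry through the parasite surface anion channel PSAC; channel blockers reduce lysis of infected cells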; conditions: P. falciparum Indochina infected erythrocytes, osmotic lysis OD700; higher = more signal, called active from +8 up or from −8 down
[5] = osmotic lysis modulators in infected erythrocytes, primary screen, PSAC antagonist project, cell-based, P. falciparum Indochina, OD700, 3 h (AID 1156); conditions: higher = more signal, called active from +8 up or from −8 down
[6] = PSAC antagonists in infected red cells, primary screen, cell-based, P. falciparum Indochina, OD700, 18 h (AID 1157); conditions: P. falciparum Indochina infected erythrocytes, osmotic lysis OD700, 18 h; higher = more signal, called active from +8 up or from −8 down
[7] = modulators of S6 phosphorylation in cells, primary screen, cell-based, A549, cytoblot, luminescence, serum-stimulated (AID 1158); conditions: A549 phospho-S6 cytoblot, 5 h, higher = more signal;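 further: serum-stimulated A549 lung adenocarcinoma cells; signal is phosphorylated S6 detected by cytoblot immunostaining with HRP secondary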
[8] = biological target: NADPH oxidase 2 (Homo sapiens) (UniProt P04839); experiment: NOX2-dependent H2O2 signal modulators, primary screen, NOX inhibitor project, cell-based, HEK293-NOX2, PMA-stimulated, Amplex Red fluorescence (AID 1159); conditions: 45 min, higher = more signal, called active from +8 up or from −8 down; further: test concentration not given here
[9] = biological target: NADPH oxidase 4 (Homo sapiens) (UniProt Q9NPH5); experiment: NOX4-dependent H2O2 signal modulators, primary screen, NOX inhibitor project, cell-based, HEK293-NOX4, tetracycline-induced, Amplex Red fluorescence (AID 1160); conditions: 45 min, higher = more signal, called active from +8 up or from −8 down
[10] = biological target: NADPH oxidase 5 (Homo sapiens) (UniProt Q96PH1); experiment: NOX5-dependent H2O2 signal modulators, primary screen, NOX inhibitor project, cell-based, HEK293-NOX5, Amplex Red fluorescence (AID 1161); conditions: HEK293-NOX5, ionomycin, 45 min, higher = more signal
[11] = A549 cell viability effects, profiling panel, calcein-AM fluorescence, 48 h, basal (AID 1162); conditions: higher = more signal; further: test concentration not given here
[12] = adipocyte viability effects, profiling panel, cell-based, 3T3-L1 adipocytes, calcein-AM fluorescence, 48 h, basal (AID 1163); conditions: 3T3-L1 adipocytes viability, higher = more signal; further: test concentration not given here
[13] = HepG2 cell viability effects, profiling panel, calcein-AM fluorescence, 48 h, basal (AID 1164); conditions: higher = more signal; further: test concentration not given here
[14] = MM1S cell viability effects, profiling panel, calcein-AM fluorescence, 48 h, basal (AID 1165); conditions: higher = more signal;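 further: viability of MM1S multiple myeloma cells under basal unstimulated conditions; test concentration not given here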
[15] = basal RPMI8226 viability, no added stimulus, profiling panel, cell-based, calcein-AM fluorescence, 48 h, PK04 Diversity Set (AID 1166); conditions: RPMI8226 myeloma viability, higher = more signal;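 further: cells grown under basal conditions without added stimulus; test concentration not given here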
[16] = basal HepG2 mitochondrial membrane potential changes, profiling panel, cell-based, JC-1 fluorescence, 24 h, 100 nL compound (AID 1167); conditions: higher = more signal; further: test concentration not given here
[17] = basal 3T3-L1 adipocyte mitochondrial potential changes, profiling panel, cell-based, JC-1 fluorescence, 3T3-L1 adipocytes, 24 h, 100 nL compound (AID 1168); conditions: JC-1 mitochondrial fluorescence, higher = more signal, called active from +8 up or from −8 down; further: test concentration not given here
[18] = basal RPMI8226 mitochondrial membrane potential changes, profiling panel, cell-based, JC-1 fluorescence, 24 h, 100 nL compound (AID 1169); conditions: RPMI8226 myeloma, JC-1 mitochondrial potential fluorescence, higher = more signal; further: test concentration not given here
[19] = basal MM1S mitochondrial membrane potential changes, profiling panel, cell-based, JC-1 fluorescence, 24 h, 100 nL compound (AID 1170); conditions: higher = more signal; further: test concentration not given here
[20] = A549 lung cancer cell viability effects, profiling panel, resazurin fluorescence, 24 h, PK04 Diversity Set (AID 1171); conditions: higher = more signal, called active from +8 up or from −8 down; further: test concentration not given here

NADPH oxidase 5 (Homo sapiens), sequence (Q96PH1 whole entry, looked up): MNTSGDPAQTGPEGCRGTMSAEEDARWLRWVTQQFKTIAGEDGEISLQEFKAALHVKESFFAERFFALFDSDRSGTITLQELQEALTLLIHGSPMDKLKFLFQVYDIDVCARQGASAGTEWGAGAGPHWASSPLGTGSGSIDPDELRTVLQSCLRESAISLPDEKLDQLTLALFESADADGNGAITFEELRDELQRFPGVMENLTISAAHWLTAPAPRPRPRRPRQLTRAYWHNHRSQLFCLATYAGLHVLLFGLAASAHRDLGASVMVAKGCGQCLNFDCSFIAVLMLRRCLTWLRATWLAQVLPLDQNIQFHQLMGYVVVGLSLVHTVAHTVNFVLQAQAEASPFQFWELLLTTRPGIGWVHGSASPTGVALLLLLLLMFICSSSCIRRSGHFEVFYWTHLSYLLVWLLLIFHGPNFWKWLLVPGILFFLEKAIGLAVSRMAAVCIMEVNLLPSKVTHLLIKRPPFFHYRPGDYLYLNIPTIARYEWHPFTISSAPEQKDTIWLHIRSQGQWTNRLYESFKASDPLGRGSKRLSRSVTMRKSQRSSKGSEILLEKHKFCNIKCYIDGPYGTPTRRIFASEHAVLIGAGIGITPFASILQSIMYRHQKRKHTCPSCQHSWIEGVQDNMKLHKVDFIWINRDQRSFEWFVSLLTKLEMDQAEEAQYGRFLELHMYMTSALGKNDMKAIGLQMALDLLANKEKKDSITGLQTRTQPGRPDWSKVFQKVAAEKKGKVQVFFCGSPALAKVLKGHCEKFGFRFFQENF
NADPH oxidase 2 (Homo sapiens), sequence (P04839 whole entry, looked up): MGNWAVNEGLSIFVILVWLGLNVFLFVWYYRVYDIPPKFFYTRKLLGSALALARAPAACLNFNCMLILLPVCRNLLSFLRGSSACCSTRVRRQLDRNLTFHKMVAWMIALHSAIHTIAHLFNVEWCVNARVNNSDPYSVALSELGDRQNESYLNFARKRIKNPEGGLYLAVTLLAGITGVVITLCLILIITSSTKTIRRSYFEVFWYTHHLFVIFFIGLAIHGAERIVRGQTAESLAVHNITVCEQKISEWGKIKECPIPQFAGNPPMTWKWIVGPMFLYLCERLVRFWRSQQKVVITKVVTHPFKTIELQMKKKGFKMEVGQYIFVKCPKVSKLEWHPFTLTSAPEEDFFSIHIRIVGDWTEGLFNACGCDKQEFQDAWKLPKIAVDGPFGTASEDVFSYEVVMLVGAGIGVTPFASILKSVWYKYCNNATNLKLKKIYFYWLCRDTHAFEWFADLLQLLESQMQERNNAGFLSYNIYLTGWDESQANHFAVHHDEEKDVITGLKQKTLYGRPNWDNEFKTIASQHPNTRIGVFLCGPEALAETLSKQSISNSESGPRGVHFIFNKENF
NADPH oxidase 4 (Homo sapiens), sequence (Q9NPH5 whole entry, looked up): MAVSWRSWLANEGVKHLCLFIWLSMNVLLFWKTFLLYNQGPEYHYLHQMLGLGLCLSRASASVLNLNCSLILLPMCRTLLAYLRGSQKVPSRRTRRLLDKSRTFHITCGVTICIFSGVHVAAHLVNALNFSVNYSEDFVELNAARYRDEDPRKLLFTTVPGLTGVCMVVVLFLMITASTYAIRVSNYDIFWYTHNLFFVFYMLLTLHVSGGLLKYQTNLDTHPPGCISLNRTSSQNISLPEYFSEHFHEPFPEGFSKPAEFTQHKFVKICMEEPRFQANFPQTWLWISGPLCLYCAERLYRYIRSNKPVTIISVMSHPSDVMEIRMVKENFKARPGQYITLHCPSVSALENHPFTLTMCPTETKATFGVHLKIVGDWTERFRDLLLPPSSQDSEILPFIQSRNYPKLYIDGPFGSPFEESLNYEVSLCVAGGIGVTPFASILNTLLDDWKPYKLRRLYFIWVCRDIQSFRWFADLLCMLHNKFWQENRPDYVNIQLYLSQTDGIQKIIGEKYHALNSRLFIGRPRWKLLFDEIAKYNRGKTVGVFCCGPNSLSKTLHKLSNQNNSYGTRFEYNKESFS

SMILES | z-score [1] | composite z-score [2] | z-score [3] | z-score [4] | z-score [5] | z-score [6] | z-score [7] | z-score [8] | z-score [9] | z-score [10] | z-score [11] | z-score [12] | z-score [13] | z-score [14] | z-score [15] | z-score [16] | z-score [17] | z-score [18] | z-score [19] | z-score [20]
CC(=O)NCCCC[C@@H]1NC(=O)[C@H]2C[C@@H](C(=O)NCCCCCCNC(=O)CS)[C@@H](c3ccc(O)cc3)N2C1=O | 0.0783 (inactive) | 0.132 | 4.2 (inactive) | 0.507 (inactive) | 3.45 (inactive) | 0.301 (inactive) | -0.371 | 0.294 (inactive) | -0.187 (inactive) | 0.673 | -0.224 | 0.726 | -1.28 | -0.197 | 0.0535 | -1.33 | 0.184 (inactive) | -0.0883 | -0.213 | -0.689 (inactive)
CCCC[C@@H]1C[C@H]1[C@@H](NC(=O)c1ccccc1)c1ccc(C(=O)OC)cc1 | -2.42 (inactive) | 0.357 | 12.2 (active) | 1.91 (inactive) | 0.57 (inactive) | 0.643 (inactive) | -0.728 | -1.14 (inactive) | -2.96 (inactive) | -0.585 | -0.992 | -0.334 | -0.197 | -1.2 | -2.68 | -2.55 | -1.18 (inactive) | 0.461 | -1.12 | 0.571 (inactive)
COc1ccc(C#Cc2ccc3c(c2)[C@]2(C(=O)N3)[C@H](c3ccccc3OCCO)N3[C@H](c4ccccc4)[C@H](c4ccccc4)OC(=O)[C@H]3[C@@H]2C(=O)Nc2nc3ccccc3s2)cc1 | -0.89 (inactive) | 1.78 | 1.35 (inactive) | 1.67 (inactive) | 1.46 (inactive) | 0.457 (inactive) | -0.0333 | -1.26 (inactive) | -0.977 (inactive) | -4.34 | 0.855 | 0.453 | -0.543 | -2.43 | -2.65 | -3.4 | 2.29 (inactive) | -0.631 | -1.28 | -2.07 (inactive)
COc1ccccc1CN1C(=O)c2ccccc2[C@@H](C(=O)NC2CC2)[C@@H]1c1ccc(CO)cc1 | 0.818 (inactive) | 0.16 | 2.49 (inactive) | 0.873 (inactive) | 1.59 (inactive) | 0.818 (inactive) | -0.291 | 0.211 (inactive) | 0.48 (inactive) | 0.718 | 1.44 | -0.348 | 1.26 | 0.467 | -0.376 | 2.33 | 0.171 (inactive) | 0.371 | -0.0698 | 0.469 (inactive)
O=C(CS)NCCCCCCNC(=O)[C@@H]1C[C@@H]2C(=O)NCC(=O)N2[C@@H]1c1cccc(OCCO)c1 | 0.74 (inactive) | -0.887 | 3.29 (inactive) | 0.156 (inactive) | 2.38 (inactive) | 0.104 (inactive) | 0.59 | 1.54 (inactive) | 0.845 (inactive) | 0.711 | 0.861 | -0.356 | 0.381 | 0.38 | 0.754 | 0.502 | 0.475 (inactive) | 0.116 | -0.502 | -0.489 (inactive)
CC(C)NC(=O)[C@@H]1c2ccccc2C(=O)N(C2Cc3ccccc3C2)[C@H]1c1ccc(CO)cc1 | 0.814 (inactive) | 0.11 | 3.41 (inactive) | 0.119 (inactive) | 0.121 (inactive) | 0.182 (inactive) | 0.0063 | -0.402 (inactive) | 0.0797 (inactive) | -0.994 | 1.54 | -0.27 | 1.22 | 0.543 | 0.982 | 3.83 | 0.976 (inactive) | 0.459 | -0.096 | 1.81 (inactive)
C=CCNC(=O)[C@@H]1[C@H]2C(=O)O[C@H](c3ccccc3)[C@H](c3ccccc3)N2[C@H](c2ccc(O)cc2)[C@@]12C(=O)N(C(=O)OCCOC)c1ccc(C#CCNC(N)=O)cc12 | 0.411 (inactive) | 0.0012 | 0.691 (inactive) | -0.836 (inactive) | 0.537 (inactive) | -1.18 (inactive) | 1.32 | 1.08 (inactive) | 0.438 (inactive) | 0.421 | 0.978 | 0.921 | 0.866 | 0.768 | 1.09 | -0.194 | -0.323 (inactive) | 0.383 | 0.751 | -0.645 (inactive)
CN(C)CCCCCCNC(=O)[C@H]1C[C@H]2C(=O)N[C@@H](CCCCN)C(=O)N2[C@H]1c1cccc(OCCO)c1 | -0.497 (inactive) | 2.71 | 2.2 (inactive) | 0.192 (inactive) | 0.32 (inactive) | 0.229 (inactive) | -0.268 | 1.65 (inactive) | 1.03 (inactive) | 1.24 | -0.214 | 0.414 | -0.458 | -0.371 | -0.497 | 0.272 | 0.587 (inactive) | -0.636 | 0.358 | -0.0439 (inactive)
CC(C)C[C@@H]1NC(=O)[C@@H]2C[C@H](C(=O)NCc3ccc(F)cc3)[C@H](c3cccc(OCCO)c3)N2C1=O | 1.39 (inactive) | -0.204 | 8.19 (active) | 0.722 (inactive) | -1.79 (inactive) | 0.546 (inactive) | 0.74 | 1.33 (inactive) | 1.08 (inactive) | 1.44 | 1.21 | -0.613 | 0.259 | 1.04 | 0.828 | 1.9 | 0.0605 (inactive) | -0.0212 | -0.657 | 0.234 (inactive)
